# The campaign covered roughly 410,000 compounds. About 18,000 (4.4%) were called active. Another 7% or so got no clear call; they are omitted. Cut-off read from the data, not from the text of the source: active = activity change below about -60%; inconclusive = no clear call, values can overlap the other calls; inactive = above about -39%. For the sample, actives were picked, then their nearest neighbours and some compounds at random.
# Assay: qHTS Assay for inhibitors of the human cytomegalovirus (HCMV)
# Conditions: HFF cells, HCMV-luciferase reporter, 72 h; at 57.5 µM; stronger effect = lower value
# Method in brief: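 Luciferase read-out from HCMV-luciferase-infected HFFs (MOI 1 PFU/cell) 72 h post infection at 37C; compounds added after 16 h cell attachment; activity normalized between buffer-only basal and Salinomycin (10uM) inhibitor controls.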
# % is set by controls: 0 for no effect and ±100 for the full control effect.
row,SMILES,"activity change, negative = inhibition"
1,Oc1c(C(c2ccccc2Cl)N2CCOCC2)sc2nc(-c3ccco3)nn12 (configuration not stated),-16.1% (inactive)
2,CCOCCCNC(=O)c1ccc2nc(CCc3ccccc3)oc2c1,18.3% (inactive)
3,Fc1ccccc1OCCCCn1cncn1,-9.84% (inactive)
4,O=C(Nc1ccccc1Cl)N1CCC(CN2CCCCC2)CC1,-10.2% (inactive)
5,COc1ccc(N2C(=O)CS(=O)(=O)C23C(=O)N(Cc2ccc(C)cc2)c2ccccc23)cc1Cl (configuration not stated),-12.4% (inactive)
6,O=C1CCCC2=C1C(c1cccs1)CC(=O)N2c1ccc(F)cc1 (configuration not stated),18.4% (inactive)
7,CCN(CC)c1ccc(NC(=O)Cn2nc3c(cc2=O)CCCC3)c(C)c1,-12.7% (inactive)
8,Cc1ccccc1Nc1nn2c(=O)c3ccc(C(=O)NCCc4ccc(Cl)cc4)cc3nc2s1,-8.87% (inactive)
9,C=CCOC(=O)C1=C[C@@H](c2ccc3c(c2)OCO3)C[C@@H](OCCCCO)O1,20.6% (inactive)
10,O=C(OCc1cc(=O)n2nc(C3CC3)sc2n1)c1ccccc1Cl,-5.87% (inactive)
11,O=C(c1cccc(Cl)c1)N1CCN(CCc2ccncc2)CC1,14.9% (inactive)
12,Cc1nc2sc(C)c(C)n2c(=O)c1S(=O)(=O)NCCc1ccc(Cl)cc1,6.07% (inactive)
13,COc1ccccc1N1CCN(c2ncnc3onc(-c4ccc(F)cc4)c23)CC1,-11.8% (inactive)
14,Cc1ccc(-c2nn(CCC(=O)Nc3ccc(OC(F)(F)F)cc3)c(=O)c3ccccc23)cc1,0.866% (inactive)
15,Cc1[nH]c2ccccc2c1C(=O)C(=O)NCc1nnnn1-c1cccc(F)c1,-19% (inactive)
16,CCOc1cccc(SCc2noc(C(=O)NC(C)C)c2C(=O)O)c1,-61.6% (active)
17,CCOC(=O)c1cc2c(=O)n3ccccc3nc2n(CCCOC)c1=NC(=O)C(C)Oc1ccccc1 (configuration not stated),-1.73% (inactive)
18,O=c1c(NCc2cccs2)nccn1-c1ccccc1,54.2% (inactive)
19,CCOC(=O)N1CCC(NC(=O)C(NS(=O)(=O)c2ccc3c(c2)CCN3C(=O)CC)C(C)C)CC1 (configuration not stated),1.92% (inactive)

row,SMILES,"activity change, negative = inhibition"
1,O=C(Nc1ccc(N2CCN(C(=O)c3ccccc3)CC2)c(Cl)c1)c1cccnc1,-70.9% (active)
2,COc1ccc(CCn2c(O)c(C=NCCCn3ccnc3)c(=O)[nH]c2=O)cc1OC,-107% (active)
3,CCCNC(=O)c1ccc(N2CCC3(CC2)CC(c2ccc(Cl)cc2)=NO3)c([N+](=O)[O-])c1,-72.5% (active)
4,CCOC(=O)C1=C(C)NC(C)=C(C(=O)OCC)C1C1=COCCO1,42.6% (inactive)
5,O=C(CCCN1C(=O)/C(=C\c2ccccc2)SC1=S)Nc1ccccc1O,-94.8% (active)
6,COc1cccc2c1C(=O)c1c(O)c3c(c(O)c1C2=O)CC(O)(C(C)=NNC(=O)c1ccc(Cl)c(Cl)c1)CC3OC1CC(N)C(O)C(C)O1 (configuration not stated),-99% (active)
7,CCCNC(=S)N1CCC(NC(=O)C23CC4CC(CC(C4)C2)C3)CC1,20% (inactive)
8,Cc1ccc(-c2noc(CSc3nnc(-c4ccc(Cl)cc4)n3C)n2)cc1,-12.3% (inactive)
9,Cc1c(C(=O)Nc2cccc(Cl)c2)oc2ccc(S(=O)(=O)N3CCOCC3)cc12,4.49% (inactive)
10,COc1cc(NC(=O)c2cc([N+](=O)[O-])ccc2Br)ccc1NC(=O)c1ccco1,-60.9% (active)
11,CCC(=O)c1ccc(OCC(O)Cn2nc(C)c(C(C)=O)c2C)cc1 (configuration not stated),-74.9% (active)
12,Cc1cc(OCC(=O)NCC2(N(C)C)CCCCC2)cc(C)c1Cl,-11.2% (inactive)
13,CCOc1ccccc1NC(=O)C1CCCN(C(=O)Nc2ccccc2)C1 (configuration not stated),-21.6% (inactive)
14,CC(C)Nc1nc(NCCOc2ccccc2Cl)c2sccc2n1,-35.9% (inactive)
15,CN1c2ccc(Cl)cc2-c2nc(SCC(=O)Nc3cc(F)ccc3F)ncc2S1(=O)=O,-32.3% (inactive)
16,CCN(CCCCOC(=O)c1ccc(OC)c(OC)c1)C(C)Cc1ccc(OC)cc1 (configuration not stated),-37% (inactive)
17,O=C(Nc1cc(-c2nc3ccccc3o2)ccc1Cl)c1cc([N+](=O)[O-])ccc1N1CCOCC1,17.1% (inactive)
18,Cc1ccc(S(=O)(=O)N2CCC(C(=O)NCCC3=CCCCC3)CC2)cc1C,-15.1% (inactive)
19,CC(=O)c1nn(-c2ccc(OC(F)(F)F)cc2)nc1Nc1ccccc1,-19.8% (inactive)

row,SMILES,"activity change, negative = inhibition"
1,CCOCCc1nn2c(=O)cc(COC(=O)CNC(=O)c3ccc(C(C)(C)C)cc3)nc2s1,-3.83% (inactive)
2,CCOC(=O)c1c(C)[nH]c(C)c1S(=O)(=O)N1CCCC(C(=O)NCc2ccccc2Cl)C1 (configuration not stated),-15.8% (inactive)
3,Nc1ccc(C(=O)OCC(=O)NC2CCCc3ccccc32)cc1[N+](=O)[O-] (configuration not stated),-3.15% (inactive)
4,CC(=O)Nc1ccc(NC(=O)CC2CCCC2)cc1,-33.3% (inactive)
5,Cc1nc2c(C(=O)NCc3ccc4c(c3)OCO4)c[nH]n2c(=O)c1Cc1ccccc1F,-7.59% (inactive)
6,CN(C)CCNC(=O)Cc1ccc([N+](=O)[O-])cc1,-3.93% (inactive)
7,Cc1ccc(C)c(NC(=O)CSC2=Nc3ccccc3N=C(c3ccc(F)cc3)C2)c1,22.5% (inactive)
8,COc1ccccc1/C=C/c1nc(C#N)c(NC(C)c2ccccc2)o1 (configuration not stated),81.4% (inactive)
9,Cc1cccc(NC(=O)CSc2ncc(-c3ccccc3)[nH]2)c1C,45.4% (inactive)
10,CCCSc1nc(NCc2ccco2)c2c3c(sc2n1)COC(C)(CC)C3 (configuration not stated),-2.99% (inactive)
11,COc1ccc(NC(=O)C2(C)Cc3c(-c4cccc(NC(C)=O)c4)ccnc3O2)cc1 (configuration not stated),-77.2% (active)
12,CCOCCN(C=O)c1cccc(OC)c1,18% (inactive)
13,O=C1C(=O)N(c2ccccc2)c2ccccc21,43.2% (inactive)
14,COc1ccc(NC(=O)CCCc2nnc3n(CCC(C)C)c(=O)c4sccc4n23)c(OC)c1,12.6% (inactive)
15,CCn1c2ccccc2c2cc(CN3CCN(Cc4cccc(Cl)c4)CC3)ccc21,-0.564% (inactive)
16,Cc1c(NS(=O)(=O)c2cccc(C(=O)Nc3ccc(SC(F)F)cc3)c2)c(=O)n(-c2ccccc2)n1C,-2.26% (inactive)
17,O=C(N/N=C/c1ccccc1O)/C(=C/c1ccccc1)CCO,-88.1% (active)
18,COc1ccc(-c2nc3sc(CCNS(=O)(=O)c4ccc(F)c(C)c4)c(C)n3n2)cc1,-32.9% (inactive)
19,COc1cc(NC(=O)c2cc3ccc4cccnc4c3[nH]2)cc(OC)c1OC,65% (inactive)
